# Results as given in PubChem BioAssay (NCATS).
# Inconclusive results are not listed. Entries that show only a call come without a potency. Unmarked numbers belong to inactive results. The source made the active and inactive calls. Calls come from the whole dose curve; as a rule, active = well fitted inhibition curve with a large enough effect; inconclusive = small, poorly fitted or top-dose-only effect; inactive = flat fitted curve, though single readings scatter.
# Test system: MCC-13
# Test: qHTS assay to identify novel small-molecules to repurpose for Merkel cell carcinoma treatment (AID 1296009); note: nearly all actives have a fitted effect of over 60% in size
# Settings: MCC and control cell lines, CellTiter-Glo viability, 72 h; series mostly up to 46 µM
# In short: (§1)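 Cells were treated for 72 hr at 37 degree celsius with compounds in 8- or 11-point dose response. Viability was read by CellTiter-Glo luminescence, normalized to no-cell (cytotoxicity) and DMSO controls.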
SMILES,Potency,"activity change, negative = cytotoxicity"
Cc1ncc([N+](=O)[O-])n1CC(O)CCl (centres undefined),inactive,–
C[C@@H]1CCN(C(=O)[C@H](CCCN=C(N)N)NS(=O)(=O)c2cccc3c2NC[C@H](C)C3)[C@@H](C(=O)O)C1,inactive,–
C[C@H](NC(CCc1ccccc1)C(=O)O)C(=O)N1CCC[C@H]1C(=O)O (some centres undefined),inactive,–
Oc1ccc(C(O)CNCCCCCCNCC(O)c2ccc(O)c(O)c2)cc1O (centres undefined),inactive,–
CCCCC(CC)COC(=O)c1ccccc1O (centres undefined),inactive,–
N[C@H](C(=O)O)c1ccc(O)cc1,inactive,–
NC(=O)NC(=O)Cc1ccccc1,inactive,–
C#CCN(C)Cc1ccccc1,inactive,–
NS(=O)(=O)c1cc2c(cc1C(F)(F)F)NC(Cc1ccccc1)NS2(=O)=O (centres undefined),inactive,–
O=C1N=C(O)CN1/N=C/c1ccc(-c2ccc([N+](=O)[O-])cc2)o1,inactive,–
CCCCCCCCCCCCCCCCCCOCC(O)CO (centres undefined),inactive,–
NCCNCCNCCNCCN,–,6.32% [at 9.22 µM]
CN(C)CCCO[C@@H]1[C@H]2OC(C)(C)O[C@H]2O[C@@H]1C(O)CO (some centres undefined),inactive,–
OC[C@H]1O[C@@H](O[C@@H]2[C@@H](CO)O[C@](O)(CO)[C@H]2O)[C@H](O)[C@@H](O)[C@H]1O,inactive,–
N[C@@H](CSSC[C@H](N)C(=O)O)C(=O)O,–,4.94% [at 0.597 µM]
CC1(C)CO[C@@H](CC(=O)O)CN1,inactive,–
CC1=C(C/C=C(\C)CCC[C@H](C)CCC[C@H](C)CCCC(C)C)C(=O)c2ccccc2C1=O,inactive,–
COc1cc(C(=O)N2CCOCC2)cc(OC)c1OC,inactive,–
CCCCC/C(C=O)=C\c1ccccc1,inactive,–
CC(=O)Nc1ccc(/C=N/NC(N)=S)cc1,inactive,–

SMILES,Potency,"activity change, negative = cytotoxicity"
O=C1OC(OC(=O)c2cccnc2Nc2cccc(C(F)(F)F)c2)c2ccccc21 (centres undefined),inactive,–
O=C(O)CN1C(=O)c2cccc3cccc(c23)C1=O,inactive,–
CN1[C@@H]2CC[C@H]1CC(OC(=O)C(O)c1ccccc1)C2 (some centres undefined),inactive,–
O=C(Oc1ccccc1C(=O)O)c1ccccc1O,inactive,–
CC(COc1ccccc1)NC(C)C(O)c1ccc(O)cc1 (centres undefined),inactive,–
CCN(CC)CCOC(=O)C1(C2CCCCC2)CCCCC1,inactive,–
Cc1cc(O)cc2c1O[C@](C)(CCC[C@H](C)CCC[C@H](C)CCCC(C)C)CC2,inactive,–
O=S(=O)(O)c1cc(I)c(O)c2ncccc12,inactive,–
Cc1ncc(COP(=O)(O)O)c(C=O)c1O,inactive,–
CO/N=C(\C(=O)N[C@@H]1C(=O)N2C(C(=O)O)=C(CSc3nc(=O)c(O)nn3C)CS[C@H]12)c1csc(N)n1,inactive,–
O=C(O)COc1nn(Cc2ccccc2)c2ccccc12,inactive,–
CCCc1c(OCCCCc2nn[nH]n2)ccc(C(C)=O)c1O,inactive,–
COc1ccc2cc1Oc1cc3c(cc1OC)CC[N+](C)(C)[C@H]3Cc1ccc(cc1)Oc1c(OC)c(OC)cc3c1[C@@H](C2)[N+](C)(C)CC3,inactive,–
NC1CCN(c2cccc(Cl)n2)CC1,inactive,–
Nc1cc(=O)[nH]c(N)n1,inactive,–
CC(O)COc1ccccc1 (centres undefined),inactive,–
CC1CC(OC(=O)C(O)c2ccccc2)CC(C)(C)N1C (centres undefined),inactive,–
O=C1O[C@H](CO)[C@@H](O)[C@H](O)[C@H]1O,inactive,–
NC(CSCC(=O)O)C(=O)O (centres undefined),inactive,–

# Test system: MCC-26
# Test: as above
# Settings: MCC and control cell lines, CellTiter-Glo viability, 72 h; series mostly up to 46 µM
# In short: as §1
row,SMILES,Potency
1,C[C@@H]1CCN(C(=O)[C@H](CCCN=C(N)N)NS(=O)(=O)c2cccc3c2NC[C@H](C)C3)[C@@H](C(=O)O)C1,inactive
2,C[C@H](NC(CCc1ccccc1)C(=O)O)C(=O)N1CCC[C@H]1C(=O)O (some centres undefined),inactive
3,N[C@H](C(=O)O)c1ccc(O)cc1,inactive
4,O=C1N=C(O)CN1/N=C/c1ccc(-c2ccc([N+](=O)[O-])cc2)o1,inactive
5,OC[C@H]1O[C@@H](O[C@@H]2[C@@H](CO)O[C@](O)(CO)[C@H]2O)[C@H](O)[C@@H](O)[C@H]1O,inactive
6,CC1(C)CO[C@@H](CC(=O)O)CN1,inactive
7,CCCCC/C(C=O)=C\c1ccccc1,inactive
8,CC(=O)Nc1ccc(/C=N/NC(N)=S)cc1,inactive
9,O=C(O)CN1C(=O)c2cccc3cccc(c23)C1=O,inactive
10,CN1[C@@H]2CC[C@H]1CC(OC(=O)C(O)c1ccccc1)C2 (some centres undefined),inactive
11,CC(COc1ccccc1)NC(C)C(O)c1ccc(O)cc1 (centres undefined),inactive
12,CCN(CC)CCOC(=O)C1(C2CCCCC2)CCCCC1,inactive
13,Cc1cc(O)cc2c1O[C@](C)(CCC[C@H](C)CCC[C@H](C)CCCC(C)C)CC2,inactive
14,O=S(=O)(O)c1cc(I)c(O)c2ncccc12,inactive
15,CO/N=C(\C(=O)N[C@@H]1C(=O)N2C(C(=O)O)=C(CSc3nc(=O)c(O)nn3C)CS[C@H]12)c1csc(N)n1,inactive
16,O=C(O)COc1nn(Cc2ccccc2)c2ccccc12,inactive
17,COc1ccc2cc1Oc1cc3c(cc1OC)CC[N+](C)(C)[C@H]3Cc1ccc(cc1)Oc1c(OC)c(OC)cc3c1[C@@H](C2)[N+](C)(C)CC3,inactive
18,NC1CCN(c2cccc(Cl)n2)CC1,inactive
19,CC1CC(OC(=O)C(O)c2ccccc2)CC(C)(C)N1C (centres undefined),inactive
20,O=C1O[C@H](CO)[C@@H](O)[C@H](O)[C@H]1O,inactive
